Measurements reported in PubChem BioAssay (NCATS).
Inconclusive results are not listed. Unmarked numbers belong to inactive results. The source made the active and inactive calls. Calls come from the whole dose curve; as a rule, active = well fitted cell-killing curve with a large enough effect; inconclusive = small, poorly fitted or top-dose-only effect, or effect the other way; inactive = no such curve, though single readings can be large or run the other way.

assay: Viability qHTS for spleen associated tyrosine kinase inhibitor (SYKi) drug resistant MV4-11 cells (AID 1963824); settings: SYKi-resistant MV4-11 viability, CellTiter-Glo, 72 h; series mostly up to 45 µM; viability, % of control: at the top concentration; note: nearly all actives have a fitted effect of over 35% in size
Outline: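 CellTiter-Glo luminescence, read 10 min after reagent addition, reports viability after a 72 hr compound exposure. Cells are an MV4-11 line made resistant to SYK inhibition, seeded at 500 per well onto compound-containing plates.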
Potency is the fitted concentration of half-maximal effect.

Row | SMILES | viability, % of control | Potency
1 | C=CCc1ccc(O[C@@H]2O[C@H](CO)[C@@H](O)[C@H](O)[C@H]2O)c(O[C@@H]2O[C@H](CO)[C@@H](O)[C@H](O)[C@H]2O)c1 | 88.5% [at 17.3 µM] | 
2 | COc1cc2ncnc(Nc3cccc(O)c3)c2cc1OC |  | 0.651 µM (active)
3 | CN[C@@H]1[C@@H](O)[C@@H](O[C@@H]2[C@@H](O)[C@H](O[C@H]3O[C@@H]([C@@H](C)NC)CC[C@H]3N)[C@@H](N)C[C@H]2N)OC[C@]1(C)O | 105% | 
4 | CCOC(=O)COc1ccc2c(c1)C[C@@H](NC[C@H](O)c1cccc(Cl)c1)CC2 |  | 8.2 µM (active)
5 | CCC(CCO[C@@H]1O[C@H](CO[C@H]2OC[C@](O)(CO)[C@H]2O)[C@@H](O)[C@H](O)[C@H]1O)C(C)(C)O (stereo partly specified) | 72.6% [at 17.3 µM] | 
6 | C[C@@H]1O[C@@H](O[C@H]2[C@H](OC(=O)[C@]34CCC(C)(C)C[C@H]3C3=CCC5[C@@]6(C)CC[C@H](O[C@@H]7O[C@H](C(=O)O)[C@@H](O)[C@H](O)[C@H]7O[C@@H]7O[C@H](CO)[C@H](O)[C@H](O)[C@H]7O)[C@@](C)(C=O)C6CC[C@@]5(C)[C@]3(C)C[C@H]4O)O[C@H](C)[C@H](O[C@@H]3O[C@H](C)[C@H](O)[C@H](O)[C@H]3O)[C@@H]2O)[C@H](O)[C@H](O)[C@H]1O[C@@H]1OC[C@@H](O)[C@H](O[C@@H]2O[C@H](CO)[C@@H](O)[C@H](O)[C@H]2O)[C@H]1O (stereo partly specified) | 5.67% [at 4.97 µM] | 
7 | COc1ccc(C(=O)OC2C3C=COC(OC4OC(CO)C(O)C(O)C4O)C3C3(CO)OC23)cc1OC (stereo unspecified) | 92% [at 17.3 µM] | 
8 | C[C@@H]1C(=O)O[C@H]2CC34[C@H]5C[C@@H](C(C)(C)C)C36[C@@H](OC(=O)[C@@H]6O)OC4(C(=O)O5)[C@]21O (stereo partly specified) | 72.4% | 
9 | CC(C)C[C@H](NC(=O)CNC(=O)OCc1ccccc1)C(=O)N[C@@H](Cc1ccccc1)C(=O)CCl |  | 8.2 µM (active)
10 | C[S+](CC[C@H](N)C(=O)[O-])C[C@H]1O[C@@H](n2cnc3c(N)ncnc32)[C@H](O)[C@@H]1O (stereo partly specified) | 86.8% | 
11 | CC(C)(O)/C=C/C(=O)[C@](C)(O)[C@H]1[C@H](O)C[C@@]2(C)[C@@H]3CC=C4[C@@H](C=C(O[C@@H]5O[C@H](CO)[C@@H](O)[C@H](O)[C@H]5O)C(=O)C4(C)C)[C@]3(C)C(=O)C[C@]12C | 72% [at 17.3 µM] | 
12 | CC(=O)OC1(C)CC(O)C2(O)C=COC(OC3OC(CO)C(O)C(O)C3O)C12 (stereo unspecified) | 92.3% [at 17.3 µM] | 
13 | CC1(CO)CC[C@]2(C(=O)O[C@@H]3O[C@H](CO)[C@@H](O)[C@H](O)[C@H]3O)CC[C@]3(C)C(=CCC4[C@@]5(C)CC[C@H](O[C@@H]6O[C@H](C(=O)O)[C@@H](O)[C@H](O)[C@H]6O)C(C)(C)C5CC[C@]43C)C2C1 (stereo partly specified) | 104% [at 9.25 µM] | 
14 | COc1ccc(/C=C/C(=O)O[C@@H]2[C@@H](O)[C@@H](O)[C@H](O[C@@H]3C=C(CO)[C@H]4[C@H](O[C@@H]5O[C@H](CO)[C@@H](O)[C@H](O)[C@H]5O)OC=C[C@H]43)O[C@H]2C)cc1O | 98.3% [at 17.3 µM] | 
15 | CNS(=O)(=O)c1ccccc1Nc1nc(Nc2ccc(N3CCN(C)CC3)cc2OC)ncc1Br |  | 0.0326 µM (active)
16 | C=C1C[C@@]23CC[C@@H]4[C@](C)(C(=O)O)CCC[C@@]4(C)C2=CC[C@H]1C3 | 108% | 
17 | COc1ccc(O[C@@H]2O[C@H](CO)[C@@H](O)[C@H](O)[C@H]2O)cc1OC | 88.9% | 
18 | COc1cc(C2Oc3c(OC)cc(CCCO[C@@H]4O[C@H](CO)[C@@H](O)[C@H](O)[C@H]4O)cc3C2CO)ccc1O (stereo partly specified) | 74.4% [at 17.3 µM] | 
19 | CC1=CC(=O)C2C(C)(C)CCC[C@]2(C)[C@H]1CO (stereo partly specified) | 77.2% | 
20 | C[C@@H]1O[C@@H](O[C@H]2[C@H](O)[C@@H](O[C@@H]3O[C@H](CO)[C@@H](O)[C@H](O[C@@H]4O[C@H](CO)[C@@H](O)[C@H](O)[C@H]4O)[C@H]3O)[C@H](O[C@H]3CC[C@@]4(C)C(=CC[C@@H]5C4CC[C@@]4(C)C5C[C@@H]5OC6(CC[C@@](C)(CO[C@@H]7O[C@H](CO)[C@@H](O)[C@H](O)[C@H]7O)O6)[C@@H](C)[C@@H]54)C3)O[C@@H]2CO)[C@H](O)[C@H](O)[C@H]1OC1OC(CO)C(O)C(O)C1O (stereo partly specified) | 109% [at 9.25 µM] | 
21 | CC1(C)CC[C@]2(C(=O)OC3OC(CO)C(O)C(O)C3O)CC[C@]3(C)C(=CCC4[C@@]5(C)CC[C@H](OC6OC(C(=O)O)C(O)C(O)C6O)C(CO)(CO)C5CC[C@]43C)[C@@H]2C1 (stereo partly specified) |  | 0.438 µM (active)
